# Reference: the supplement of paper PMC9446081
# ± gives the standard deviation of the averaged measurements.
# Columns and labels:
# Test in all cases: relative enzymatic activity vs untreated control (fraction); higher = less inhibition
# Conditions in all cases: 100 µM; incubation time: 2 h at 37 C
# DNA gyrase = test system: DNA gyrase
# Description: (§1)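 In vitro enzymatic inhibition assays (ProFoldin kits) for 12 purified essential E. coli enzymes or complexes, each treated with 218 active antibacterial compounds at 100 µM for 2 h at 37°C. Read-outs were fluorescence or absorbance (phosphate detection, dye binding), converted to activity via standard curves and expressed relative to untreated DMSO controls.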
# DNA helicase = DNA helicase (UniProt P0ACB1)
# Description: as §1
# DNA ligase = DNA ligase (UniProt B1XA82)
# Description: as §1
# DNA polymerase = DNA polymerase (UniProt P10443)
# Description: as §1
# DNA primase = DNA primase (UniProt P0ABS7)
# Description: as §1
# GlmU = GlmU (UniProt A7ZTU1)
# Description: as §1
# Guanlyate kinase = Guanlyate kinase (UniProt Q0TBG1)
# Description: as §1
# MurA = MurA (UniProt Q3YX52)
# Description: as §1
# MurD = molecular target: T1, MurD (UniProt P14900)
# T1 sequence (whole entry): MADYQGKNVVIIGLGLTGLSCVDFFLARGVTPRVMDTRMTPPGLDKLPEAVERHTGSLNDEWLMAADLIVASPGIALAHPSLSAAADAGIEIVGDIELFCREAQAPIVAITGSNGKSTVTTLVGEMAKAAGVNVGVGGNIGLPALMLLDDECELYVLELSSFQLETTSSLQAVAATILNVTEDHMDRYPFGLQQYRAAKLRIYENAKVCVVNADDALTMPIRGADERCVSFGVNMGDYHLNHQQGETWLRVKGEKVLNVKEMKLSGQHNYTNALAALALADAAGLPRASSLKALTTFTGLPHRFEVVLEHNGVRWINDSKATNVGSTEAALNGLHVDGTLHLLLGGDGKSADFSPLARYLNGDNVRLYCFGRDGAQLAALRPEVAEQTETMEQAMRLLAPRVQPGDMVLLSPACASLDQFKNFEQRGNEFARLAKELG
# Description: as §1
# MurF = molecular target: T2, MurF (UniProt P11880)
# T2 sequence (whole entry): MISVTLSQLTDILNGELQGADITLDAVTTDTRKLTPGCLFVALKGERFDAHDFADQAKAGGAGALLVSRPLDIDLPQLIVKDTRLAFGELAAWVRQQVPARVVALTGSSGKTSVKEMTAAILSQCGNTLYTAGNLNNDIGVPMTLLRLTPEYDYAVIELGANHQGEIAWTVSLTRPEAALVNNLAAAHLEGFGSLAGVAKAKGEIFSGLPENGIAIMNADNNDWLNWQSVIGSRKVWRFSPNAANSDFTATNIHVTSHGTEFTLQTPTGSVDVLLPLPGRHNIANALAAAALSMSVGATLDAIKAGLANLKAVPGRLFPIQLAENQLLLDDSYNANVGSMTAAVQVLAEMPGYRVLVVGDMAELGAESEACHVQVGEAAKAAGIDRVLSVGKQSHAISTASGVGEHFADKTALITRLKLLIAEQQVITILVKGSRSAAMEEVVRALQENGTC
# Description: as §1
# RNA polymerase = test system: RNA polymerase
# Description: as §1
# Chain of Guanlyate kinase (Q0TBG1 whole entry): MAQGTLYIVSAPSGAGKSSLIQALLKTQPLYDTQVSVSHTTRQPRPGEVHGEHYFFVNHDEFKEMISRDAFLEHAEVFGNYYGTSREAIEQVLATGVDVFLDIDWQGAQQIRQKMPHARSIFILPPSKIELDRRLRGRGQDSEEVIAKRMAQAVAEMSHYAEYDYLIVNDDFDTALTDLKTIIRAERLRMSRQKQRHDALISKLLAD
# Chain of DNA ligase (B1XA82 whole entry): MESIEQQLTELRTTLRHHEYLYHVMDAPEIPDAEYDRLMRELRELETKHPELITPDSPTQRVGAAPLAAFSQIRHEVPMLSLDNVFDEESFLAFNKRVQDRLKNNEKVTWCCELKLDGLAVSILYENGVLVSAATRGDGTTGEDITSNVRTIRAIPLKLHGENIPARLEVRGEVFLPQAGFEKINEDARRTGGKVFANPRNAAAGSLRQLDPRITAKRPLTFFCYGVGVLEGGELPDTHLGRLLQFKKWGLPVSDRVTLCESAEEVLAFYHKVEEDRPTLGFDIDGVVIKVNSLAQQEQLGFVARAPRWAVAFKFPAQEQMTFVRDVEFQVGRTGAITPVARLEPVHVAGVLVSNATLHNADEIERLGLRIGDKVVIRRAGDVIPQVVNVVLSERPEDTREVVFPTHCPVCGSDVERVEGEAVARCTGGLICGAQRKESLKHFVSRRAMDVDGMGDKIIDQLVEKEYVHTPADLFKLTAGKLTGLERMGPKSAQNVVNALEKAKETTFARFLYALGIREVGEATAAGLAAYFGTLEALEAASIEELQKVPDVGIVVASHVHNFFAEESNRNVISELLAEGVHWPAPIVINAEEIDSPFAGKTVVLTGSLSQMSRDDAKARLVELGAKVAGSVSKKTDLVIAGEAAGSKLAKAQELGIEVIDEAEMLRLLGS
# Chain of DNA helicase (P0ACB1 whole entry): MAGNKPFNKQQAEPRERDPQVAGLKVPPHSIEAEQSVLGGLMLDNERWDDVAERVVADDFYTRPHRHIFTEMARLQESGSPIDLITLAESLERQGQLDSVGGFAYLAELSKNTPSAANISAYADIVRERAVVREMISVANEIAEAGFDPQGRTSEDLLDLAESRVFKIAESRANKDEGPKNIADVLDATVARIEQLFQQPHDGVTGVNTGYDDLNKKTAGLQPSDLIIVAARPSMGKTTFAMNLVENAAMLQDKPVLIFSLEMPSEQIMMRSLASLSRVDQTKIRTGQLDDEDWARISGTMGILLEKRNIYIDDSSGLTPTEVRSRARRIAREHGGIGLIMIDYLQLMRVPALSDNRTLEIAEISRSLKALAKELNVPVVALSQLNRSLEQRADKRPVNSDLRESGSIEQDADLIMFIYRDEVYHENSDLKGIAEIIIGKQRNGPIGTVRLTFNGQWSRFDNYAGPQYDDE
# Chain of GlmU (A7ZTU1 whole entry, looked up): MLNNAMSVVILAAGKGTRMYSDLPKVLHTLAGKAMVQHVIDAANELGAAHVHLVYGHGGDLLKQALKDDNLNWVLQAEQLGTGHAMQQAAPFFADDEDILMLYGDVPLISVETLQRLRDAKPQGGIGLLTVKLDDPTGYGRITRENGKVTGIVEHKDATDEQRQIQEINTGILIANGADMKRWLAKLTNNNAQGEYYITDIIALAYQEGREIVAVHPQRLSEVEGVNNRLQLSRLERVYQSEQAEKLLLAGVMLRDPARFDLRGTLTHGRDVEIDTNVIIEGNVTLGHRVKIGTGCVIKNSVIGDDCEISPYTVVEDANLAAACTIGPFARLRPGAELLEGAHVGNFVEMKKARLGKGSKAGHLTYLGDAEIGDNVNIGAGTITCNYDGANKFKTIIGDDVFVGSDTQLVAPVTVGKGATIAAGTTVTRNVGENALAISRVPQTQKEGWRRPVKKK
# Chain of MurA (Q3YX52 whole entry): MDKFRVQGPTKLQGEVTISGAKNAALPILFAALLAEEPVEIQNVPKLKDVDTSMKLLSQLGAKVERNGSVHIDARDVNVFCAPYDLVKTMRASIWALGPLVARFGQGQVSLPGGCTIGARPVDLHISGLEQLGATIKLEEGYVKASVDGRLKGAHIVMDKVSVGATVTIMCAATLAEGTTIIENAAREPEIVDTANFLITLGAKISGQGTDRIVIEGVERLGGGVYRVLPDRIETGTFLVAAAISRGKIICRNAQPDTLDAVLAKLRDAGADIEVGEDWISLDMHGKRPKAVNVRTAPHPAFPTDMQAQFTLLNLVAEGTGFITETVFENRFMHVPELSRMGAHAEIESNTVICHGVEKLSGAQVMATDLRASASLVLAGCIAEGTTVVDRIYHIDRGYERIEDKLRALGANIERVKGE
# Chain of DNA polymerase (P10443 whole entry): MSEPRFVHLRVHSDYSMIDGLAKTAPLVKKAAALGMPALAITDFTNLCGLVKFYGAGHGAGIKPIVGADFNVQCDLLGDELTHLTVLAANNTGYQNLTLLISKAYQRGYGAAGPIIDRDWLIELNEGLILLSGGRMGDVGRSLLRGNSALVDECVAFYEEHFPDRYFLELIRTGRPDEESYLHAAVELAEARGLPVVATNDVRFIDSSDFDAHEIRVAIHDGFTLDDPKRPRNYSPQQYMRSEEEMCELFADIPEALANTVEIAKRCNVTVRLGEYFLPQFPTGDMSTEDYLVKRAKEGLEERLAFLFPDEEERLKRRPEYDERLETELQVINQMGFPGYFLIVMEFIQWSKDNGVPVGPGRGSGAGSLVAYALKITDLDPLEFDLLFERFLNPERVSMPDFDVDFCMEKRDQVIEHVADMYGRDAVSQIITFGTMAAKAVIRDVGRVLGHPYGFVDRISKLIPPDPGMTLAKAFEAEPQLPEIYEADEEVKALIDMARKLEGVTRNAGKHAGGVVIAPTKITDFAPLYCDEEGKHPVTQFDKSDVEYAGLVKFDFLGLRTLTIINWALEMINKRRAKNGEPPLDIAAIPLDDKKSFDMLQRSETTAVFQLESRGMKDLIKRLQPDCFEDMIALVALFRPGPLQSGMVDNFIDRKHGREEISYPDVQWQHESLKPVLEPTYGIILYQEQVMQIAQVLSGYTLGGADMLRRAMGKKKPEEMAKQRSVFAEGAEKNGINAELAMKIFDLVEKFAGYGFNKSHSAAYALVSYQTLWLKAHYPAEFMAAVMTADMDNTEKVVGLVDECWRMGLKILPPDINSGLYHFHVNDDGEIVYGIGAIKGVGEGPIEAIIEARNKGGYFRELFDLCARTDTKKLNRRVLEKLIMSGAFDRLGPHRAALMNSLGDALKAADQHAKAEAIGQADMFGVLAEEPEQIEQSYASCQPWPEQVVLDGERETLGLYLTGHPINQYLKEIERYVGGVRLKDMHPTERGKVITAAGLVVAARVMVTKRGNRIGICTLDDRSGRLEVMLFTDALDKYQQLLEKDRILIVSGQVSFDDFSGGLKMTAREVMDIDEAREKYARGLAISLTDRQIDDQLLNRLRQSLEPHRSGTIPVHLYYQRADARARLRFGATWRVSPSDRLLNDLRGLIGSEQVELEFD
# Chain of DNA primase (P0ABS7 whole entry): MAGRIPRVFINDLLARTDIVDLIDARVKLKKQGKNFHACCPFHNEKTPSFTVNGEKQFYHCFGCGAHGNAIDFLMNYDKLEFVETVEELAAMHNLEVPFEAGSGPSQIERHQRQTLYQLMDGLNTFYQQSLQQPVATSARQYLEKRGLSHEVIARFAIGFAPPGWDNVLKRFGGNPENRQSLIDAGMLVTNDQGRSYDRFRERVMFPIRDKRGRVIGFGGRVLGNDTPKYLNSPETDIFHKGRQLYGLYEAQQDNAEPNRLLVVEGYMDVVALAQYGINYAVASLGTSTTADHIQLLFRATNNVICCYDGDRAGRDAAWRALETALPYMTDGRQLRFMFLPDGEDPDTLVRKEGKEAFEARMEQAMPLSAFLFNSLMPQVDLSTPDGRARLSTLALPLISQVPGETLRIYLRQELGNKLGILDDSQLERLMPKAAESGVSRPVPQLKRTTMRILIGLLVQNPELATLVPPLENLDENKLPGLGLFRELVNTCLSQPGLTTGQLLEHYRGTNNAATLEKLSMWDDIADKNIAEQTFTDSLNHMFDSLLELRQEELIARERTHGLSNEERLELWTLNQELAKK
Structure (SMILES),relative enzymatic activity (DNA gyrase),relative enzymatic activity (DNA helicase),relative enzymatic activity (DNA ligase),relative enzymatic activity (DNA polymerase),relative enzymatic activity (DNA primase),relative enzymatic activity (GlmU),relative enzymatic activity (Guanlyate kinase),relative enzymatic activity (MurA),relative enzymatic activity (MurD),relative enzymatic activity (MurF),relative enzymatic activity (RNA polymerase)
O=C(NO)c1cn(-c2cccc(C(=O)N3CCC4(CC3)C(=O)NCN4c3ccccc3)c2)nn1,≤ 0,0.0673 ± 0.0027,0.205 ± 0.025,0.00452 ± 0.00034,≤ 0,0.656 ± 0.088,≤ 0,0.245 ± 0.072,0.36 ± 0.22,0.634 ± 0.13,0.00747 ± 0.0021
CCN1CCN(c2cc3c(cc2F)c(=O)c(C(=O)O)cn3C2CC2)CC1,0.0177 ± 0.025,0.462 ± 0.018,1.05 ± 0.34,1.15 ± 0.22,0.617 ± 0.12,1 ± 0.11,0.894 ± 0.05,0.659 ± 0.029,0.59 ± 0.4,0.88 ± 0.13,0.808 ± 0.02
NCC1OC(OC2C(N)CC(N)C(OC3OC(CO)C(O)C(N)C3O)C2O)C(N)C(O)C1O.O=S(=O)(O)O (configuration not stated),0.685 ± 0.063,0.381 ± 0.53,0.834 ± 0.15,0.924 ± 0.43,0.539 ± 0.052,0.956 ± 0.069,0.589 ± 0.046,0.257 ± 0.04,0.647 ± 0.44,0.958 ± 0.17,0.537 ± 0.016
NCC1OC(OC2C(N)CC(N)C(OC3OC(CO)C(O)C(N)C3O)C2O)C(N)CC1O (configuration not stated),1.2 ± 0.12,0.45 ± 0.37,1.02 ± 0.084,1.33 ± 0.47,0.71 ± 0.18,0.979 ± 0.048,1 ± 0.013,0.82 ± 0.12,0.611 ± 0.4,0.932 ± 0.15,0.809 ± 0.04
CCCCCCCCCCCCCCCC[N+](C)(C)Cc1ccccc1.[Cl-],0.3954 ± 0.003,0.0157 ± 0.00047,0.183 ± 0.12,0.0334 ± 0.0085,0.27 ± 0.0085,0.115 ± 0.0013,0.0243 ± 0.0088,0.032 ± 0.0013,0.0872 ± 0.0094,0.156 ± 0.061,0.133 ± 0.018
CC1COc2c(C3(N)CC3)c(F)cc3c(=O)c(C(=O)O)cn1c23.CS(=O)(=O)O (configuration not stated),0.0382 ± 0.054,0.57 ± 0.24,0.904 ± 0.083,0.511 ± 0.72,0.835 ± 0.011,0.898 ± 0.045,1.02 ± 0.16,0.879 ± 0.057,0.579 ± 0.4,1.07 ± 0.021,0.872 ± 0.013
CO/N=C(\C(=O)N[C@@H]1C(=O)N2C(C(=O)O)=C(C[N+]3(C)CCCC3)CS[C@H]12)c1csc(N)n1,0.284 ± 0.099,0.202 ± 0.28,1.11 ± 0.05,1.12 ± 0.18,0.722 ± 0.012,0.943 ± 0.023,1.06 ± 0.074,0.144 ± 0.026,0.591 ± 0.42,1.15 ± 0.066,0.575 ± 0.11
O=c1[nH]c(=O)n(C2CC(O)C(CO)O2)cc1F (configuration not stated),0.98 ± 0.053,0.557 ± 0.14,1.15 ± 0.19,1.2 ± 0.26,0.657 ± 0.14,1.09 ± 0.097,1.03 ± 0.036,0.856 ± 0.064,0.597 ± 0.4,0.931 ± 0.18,0.84 ± 0.0053
CC1(C)S[C@@H]2[C@H](NC(=O)[C@H](N)c3ccccc3)C(=O)N2[C@H]1C(=O)OCOC(=O)[C@@H]1N2C(=O)C[C@H]2S(=O)(=O)C1(C)C,0.828 ± 0.25,0.472 ± 0.23,0.742 ± 0.024,0.512 ± 0.72,0.809 ± 0.025,0.994 ± 0.012,0.946 ± 0.046,0.6 ± 0.24,0.58 ± 0.38,1.11 ± 0.15,0.868 ± 0.042
CCn1cc(C(=O)O)c(=O)c2cc(F)c(N3CCNC(C)C3)c(F)c21.Cl (configuration not stated),0.0253 ± 0.036,0.786 ± 0.38,1.442 ± 0.0066,1.29 ± 0.3,0.712 ± 0.2,1.09 ± 0.16,1 ± 0.097,0.728 ± 0.031,0.577 ± 0.38,0.554 ± 0.78,1.16 ± 0.36
CO/N=C(\C(=O)N[C@@H]1C(=O)N2C(C(=O)O)=C(CSC(=O)c3ccco3)CS[C@H]12)c1csc(N)n1,0.0013 ± 0.0018,0.049 ± 0.0096,0.817 ± 0.063,0.312 ± 0.026,0.533 ± 0.092,0.492 ± 0.17,0.778 ± 0.12,0.0403 ± 0.017,0.125 ± 0.094,0.82 ± 0.26,0.602 ± 0.68
Cn1nnnc1SCC1=C(C(=O)[O-])N2C(=O)C(NC(=O)C(O)c3ccccc3)C2SC1.[Na+] (configuration not stated),0.841 ± 0.26,0.638 ± 0.12,1.42 ± 0.27,1.19 ± 0.25,0.689 ± 0.18,1.16 ± 0.18,0.942 ± 0.17,0.0762 ± 0.016,0.636 ± 0.44,0.988 ± 0.21,1.16 ± 0.45
CON=C(C(=O)NC1C(=O)N2C(C(=O)OCOC(=O)C(C)(C)C)=C(C=Cc3scnc3C)CSC12)c1csc(N)n1 (configuration not stated),0.894 ± 0.26,0.379 ± 0.064,1.24 ± 0.4,1.24 ± 0.33,0.894 ± 0.029,0.914 ± 0.031,0.794 ± 0.14,0.253 ± 0.062,0.568 ± 0.41,0.893 ± 0.24,0.872 ± 0.034
CCCCCCCCCCCCCCCC[N+](C)(C)C,0.633 ± 0.67,0.0316 ± 0.02,0.457 ± 0.13,0.0628 ± 0.012,0.384 ± 0.054,0.198 ± 0.0053,0.644 ± 0.077,0.0456 ± 0.013,0.173 ± 0.085,0.106 ± 0.034,0.223 ± 0.0051
NC(=O)N/N=C/c1ccc([N+](=O)[O-])o1,0.691 ± 0.48,0.657 ± 0.29,0.974 ± 0.26,1.04 ± 0.16,0.761 ± 0.072,1.006 ± 0.004,0.751 ± 0.048,0.504 ± 0.021,0.507 ± 0.66,0.962 ± 0.21,0.734 ± 0.088
CN[C@@H]1[C@H](O)[C@H](NC)[C@H]2O[C@@]3(O)C(=O)C[C@@H](C)O[C@H]3O[C@@H]2[C@H]1O,0.826 ± 0.36,0.508 ± 0.2,1.12 ± 0.086,1.09 ± 0.072,0.8044 ± 0.0019,1 ± 0.033,1.06 ± 0.05,0.601 ± 0.16,0.624 ± 0.44,1.16 ± 0.02,0.91 ± 0.14
CC(C)(O/N=C(\C(=O)N[C@@H]1C(=O)N2C(C(=O)O)=C(C[N+]3(CCNC(=O)c4ccc(O)c(O)c4Cl)CCCC3)CS[C@H]12)c1csc(N)n1)C(=O)O,0.401 ± 0.11,0.506 ± 0.075,0.933 ± 0.058,1.05 ± 0.32,0.753 ± 0.013,0.92 ± 0.062,0.834 ± 0.094,0.0569 ± 0.016,0.515 ± 0.35,1.01 ± 0.23,0.672 ± 0.082
